Experimental data as given in PubChem BioAssay AID1159580 (chemical genetic matrix, 2015).
About 2,000 (36%) of roughly 5,500 compounds were called active. Not shown: some 18% with an inconclusive outcome. Rule as the data show it: active = normalized growth mostly below about 0.91 (no sharp cut-off); inconclusive = no clear call, values can overlap the other calls; inactive = mostly above about 0.92. The list shows a part of the results.

Assay: chemical genetic growth profiling, strain panel (AID 1159580);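 also: tested at 20 µM; growth read once vehicle control cultures reached saturation at 30 °C; 1 = growth at the plate median or of vehicle wells; lower values mean less growth of the strain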
Conditions: growth OD

Measured: normalized growth

O=C(O)CCCOc1ccc(Cl)cc1Cl
inactive: S. cerevisiae deletion strains, locus YJR075W, strain HOC1, stronger effect = lower value 0.999 | S. cerevisiae deletion strains, locus YKL009W, strain mrt4, stronger effect = lower value 0.967 | S. cerevisiae deletion strains, locus YKL068W, stronger effect = lower value 0.986 | S. cerevisiae deletion strains, locus YKL085W, strain MDH1 (second series), stronger effect = lower value 0.984 | S. cerevisiae deletion strains, locus YKL085W, strain MDH1, stronger effect = lower value 0.984 | S. cerevisiae deletion strains, locus YKL160W, strain elf1, stronger effect = lower value 0.953 | S. cerevisiae deletion strains, locus YKL190W, strain CNB1, stronger effect = lower value 0.982 | S. cerevisiae deletion strains, locus YKR001C, strain vps1, stronger effect = lower value 0.996 | S. cerevisiae deletion strains, locus YKR026C, strain gcn3, stronger effect = lower value 0.926 | S. cerevisiae deletion strains, locus YKR091W, strain srl3, stronger effect = lower value 0.955 | S. cerevisiae deletion strains, locus YLL001W, strain dnm1, stronger effect = lower value 0.94 | S. cerevisiae deletion strains, locus YLL026W, stronger effect = lower value 0.945 | S. cerevisiae deletion strains, locus YLL041C, strain sdh2, stronger effect = lower value 0.951 | S. cerevisiae deletion strains, locus YLR027C, strain aat2, stronger effect = lower value 0.96 | S. cerevisiae deletion strains, locus YLR039C, strain RIC1, stronger effect = lower value 0.965 | S. cerevisiae deletion strains, locus YLR058C, strain SHM2, stronger effect = lower value 0.999 | S. cerevisiae deletion strains, locus YLR102C, strain apc9, stronger effect = lower value 1.03 | S. cerevisiae deletion strains, locus YLR221C, strain rsa3, stronger effect = lower value 0.949 | S. cerevisiae deletion strains, locus YLR258W, strain gsy2, stronger effect = lower value 0.943 | S. cerevisiae deletion strains, locus YLR262C, strain YPT6, stronger effect = lower value 0.976 | S. cerevisiae deletion strains, locus YLR268W, strain sec22, stronger effect = lower value 1.02 | S. cerevisiae deletion strains, locus YLR320W, strain mms22, stronger effect = lower value 0.955 | S. cerevisiae deletion strains, locus YLR330W, strain CHS5, stronger effect = lower value 0.995 | S. cerevisiae deletion strains, locus YLR342W, strain FKS1 (second series), stronger effect = lower value 0.997 | S. cerevisiae deletion strains, locus YLR342W, strain FKS1, stronger effect = lower value 0.922 | S. cerevisiae deletion strains, locus YLR357W, strain rsc2, stronger effect = lower value 0.888 | S. cerevisiae deletion strains, locus YLR370C, strain arc18, stronger effect = lower value 0.936 | S. cerevisiae deletion strains, locus YLR371W, strain rom2, stronger effect = lower value 1.01 | S. cerevisiae deletion strains, locus YLR384C, strain iki3, stronger effect = lower value 0.945 | S. cerevisiae deletion strains, locus YLR418C, strain cdc73, stronger effect = lower value 1.03 | S. cerevisiae deletion strains, locus YML016C, strain PPZ1, stronger effect = lower value 0.999 | S. cerevisiae deletion strains, locus YML032C, strain rad52, stronger effect = lower value 1.01 | S. cerevisiae deletion strains, locus YML120C, strain ndi1, stronger effect = lower value 0.958 | S. cerevisiae deletion strains, locus YML124C, strain tub3, stronger effect = lower value 1 | S. cerevisiae deletion strains, locus YMR058W, strain fet3, stronger effect = lower value 0.947 | S. cerevisiae deletion strains, locus YMR078C, strain ctf18, stronger effect = lower value 1.01 | S. cerevisiae deletion strains, locus YMR125W, strain sto1, stronger effect = lower value 0.913 | S. cerevisiae deletion strains, locus YMR129W, stronger effect = lower value 0.944 | S. cerevisiae deletion strains, locus YMR205C, strain PFK2, stronger effect = lower value 0.955 | S. cerevisiae deletion strains, locus YMR223W, strain ubp8, stronger effect = lower value 1.01 | S. cerevisiae deletion strains, locus YMR263W, strain SAP30, stronger effect = lower value 0.989 | S. cerevisiae deletion strains, locus YMR307W, strain GAS1, stronger effect = lower value 1 | S. cerevisiae deletion strains, locus YNL067W, strain RPL9B, stronger effect = lower value 0.997 | S. cerevisiae deletion strains, locus YNL071W, strain lat1, stronger effect = lower value 0.935 | S. cerevisiae deletion strains, locus YNL128W, strain TEP1, stronger effect = lower value 1.01 | S. cerevisiae deletion strains, locus YNL153C, strain GIM3, stronger effect = lower value 0.997 | S. cerevisiae deletion strains, locus YNL209W, strain ssb2, stronger effect = lower value 0.971 | S. cerevisiae deletion strains, locus YNL233W, strain BNI4, stronger effect = lower value 0.971 | S. cerevisiae deletion strains, locus YNL248C, strain rpa49, stronger effect = lower value 0.941 | S. cerevisiae deletion strains, locus YNL250W, strain rad50, stronger effect = lower value 1 | S. cerevisiae deletion strains, locus YNL271C, strain bni1, stronger effect = lower value 0.996 | S. cerevisiae deletion strains, locus YNL298W, strain CLA4, stronger effect = lower value 0.976 | S. cerevisiae deletion strains, locus YNL307C, strain MCK1, stronger effect = lower value 1.01 | S. cerevisiae deletion strains, locus YNL322C, strain KRE1, stronger effect = lower value 0.994 | S. cerevisiae deletion strains, locus YNR049C, strain mso1, stronger effect = lower value 0.929 | S. cerevisiae deletion strains, locus YNR052C, strain pop2, stronger effect = lower value 1.01 | S. cerevisiae deletion strains, locus YOL006C, strain TOP1, stronger effect = lower value 1.04 | S. cerevisiae deletion strains, locus YOL012C, strain htz1 1.19 | S. cerevisiae deletion strains, locus YOL147C, strain pex11, stronger effect = lower value 1.01 | S. cerevisiae deletion strains, locus YOR001W, strain rrp6, stronger effect = lower value 0.953 | S. cerevisiae deletion strains, locus YOR061W, strain CKA2, stronger effect = lower value 0.999 | S. cerevisiae deletion strains, locus YOR069W, strain VPS5, stronger effect = lower value 1 | S. cerevisiae deletion strains, locus YOR070C, strain gyp1, stronger effect = lower value 0.947 | S. cerevisiae deletion strains, locus YOR080W, strain dia2, stronger effect = lower value 0.925 | S. cerevisiae deletion strains, locus YOR083W, strain WHI5, stronger effect = lower value 0.956 | S. cerevisiae deletion strains, locus YOR106W, strain vam3, stronger effect = lower value 0.942 | S. cerevisiae deletion strains, locus YOR136W, strain idh2, stronger effect = lower value 1.02 | S. cerevisiae deletion strains, locus YOR144C, strain elg1, stronger effect = lower value 1.02 | S. cerevisiae deletion strains, locus YOR184W, strain ser1, stronger effect = lower value 1.03 | S. cerevisiae deletion strains, locus YOR265W, strain rbl2, stronger effect = lower value 0.943 | S. cerevisiae deletion strains, locus YOR270C, strain vph1, stronger effect = lower value 0.971 | S. cerevisiae deletion strains, locus YOR290C, strain snf2, stronger effect = lower value 0.962 | S. cerevisiae deletion strains, locus YOR316C, strain cot1, stronger effect = lower value 1.01 | S. cerevisiae deletion strains, locus YPL051W, strain arl3, stronger effect = lower value 0.943 | S. cerevisiae deletion strains, locus YPL055C, strain LGE1, stronger effect = lower value 1.01 | S. cerevisiae deletion strains, locus YPL078C, strain atp4, stronger effect = lower value 0.93 | S. cerevisiae deletion strains, locus YPL106C, strain sse1, stronger effect = lower value 1.03 | S. cerevisiae deletion strains, locus YPL240C, strain hsp82, stronger effect = lower value 0.937 | S. cerevisiae deletion strains, locus YPL241C, strain CIN2, stronger effect = lower value 1 | S. cerevisiae deletion strains, locus YPR119W, strain clb2, stronger effect = lower value 1.01 | S. cerevisiae deletion strains, locus YPR141C, strain kar3, stronger effect = lower value 1.01 | S. cerevisiae deletion strains, locus YPR163C, strain tif3, stronger effect = lower value 1.02 | S. cerevisiae deletion strains, locus YPR167C, strain met16, stronger effect = lower value 1.05 | S. cerevisiae deletion strains, strain wtn01, stronger effect = lower value 1.01 | S. cerevisiae strains, strain wild type, stronger effect = lower value 1
active: S. cerevisiae deletion strains, locus YLR113W, strain HOG1, stronger effect = lower value 0.584 | S. cerevisiae deletion strains, locus YLR262C, strain YPT6 (second series), stronger effect = lower value 0.792 | S. cerevisiae deletion strains, locus YMR231W, strain pep5, stronger effect = lower value 0.92 | S. cerevisiae deletion strains, locus YNL183C, strain NPR1, stronger effect = lower value 0.731 | S. cerevisiae deletion strains, locus YNL322C, strain KRE1 (second series), stronger effect = lower value 0.882 | S. cerevisiae deletion strains, locus YOR231W, strain MKK1, stronger effect = lower value 0.796 | S. cerevisiae deletion strains, locus YPL256C, strain CLN2, stronger effect = lower value 0.756
